Reference: PubChem BioAssay (Tox21)
Records with an inconclusive call do not appear. The source made the active and inactive calls. Unless noted, the call rests on the fitted dose curve; in most records, active means well fitted curve in the direction sought with a large enough effect in the repeat runs; inconclusive means weak or mixed curves; inactive means no such curve, though single readings can be large; an effect the other way counts as inactive or inconclusive.

Columns and labels:
[1] = target: Retinoic acid receptor RXR-alpha (Homo sapiens) (UniProt P19793); assay: qHTS assay to identify small molecule agonists of the RXR signaling pathway (AID 1159527; calls by dose curve; further: nearly all actives have a fitted effect of over 35% in size); details: HEK293T RXRa-UAS-bla, beta-lactamase ratio, 16 h; series mostly up to 76.8 µM
Method in brief: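 16 hr incubation of compound-treated RXR-alpha-UAS-bla HEK 293T cells (2% charcoal-stripped FBS, 37 C) preceded a 2 hr room-temperature LiveBLAzer FRET substrate step and blue/green fluorescence measurement.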

[2] = qHTS assay to identify small molecule agonists of the RXR signaling pathway - cell viability counter screen (AID 1159529); details: RXR-alpha-bla HEK293T viability, CellTiter-Glo, 16 h; series mostly up to 76.8 µM;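 further: HEK 293T cells carrying an RXR-alpha UAS beta-lactamase reporter; nearly all actives have a fitted effect of over 50% in size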
Method in brief: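 In this parallel viability measure, GeneBLAzer RXR-alpha HEK 293T cells (2% charcoal-stripped FBS) were given a 5 hr preincubation, treated with compounds 16 hr at 37 C, and read by CellTiter-Glo luminescence.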

[3] = qHTS assay to identify small molecule antagonists of the estrogen related receptor (ERR) signaling pathway - cell viability counter screen (AID 1224818); details: ERR reporter cell line viability counter screen; series mostly up to 46.1 µM;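 further: viability measured after 17.5 h of compound exposure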
Method in brief: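 ERR reporter cells plated 6 h at 37 C/5% CO2, then compounds in DMSO pin-transferred and incubated 17.5 h at 37 C. Viability read as CellTiter-Fluor fluorescence after 30 min at 37 C.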

[4] = qHTS assay to identify small molecule antagonists of the estrogen related receptor signaling pathway with the pleiotropic PPARgamma coactivator (PGC) cell viability counter screen (AID 1224822); details: ERR/PGC reporter cell line viability counter screen; series mostly up to 46.1 µM
Method in brief: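 PGC/ERR cells were seeded at 2,000 cells/well, rested 6 h at 37 C/5% CO2, then given compounds in DMSO by pin tool and incubated 17.5 h at 37 C. Viability came from CellTiter-Fluor fluorescence after 30 min.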

[5] = qHTS assay to identify small molecule antagonists of the retinoic acid receptor (RAR) signaling pathway (AID 1159552; further: nearly all actives have a fitted effect of over 50% in size); details: C3RL4 RARE luciferase reporter, retinol-stimulated, 6 h; series mostly up to 92.4 µM
Method in brief: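 C3RL4 RARE-luc cells, overnight plating; retinol 1 uM final added right after compound; 6 hr 37 C; luciferase read at 30 min RT.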

[6] = qHTS assay to identify small molecule agonists of the retinoic acid receptor (RAR) signaling pathway (AID 1159553); details: C3RL4 RARE luciferase reporter, agonist, 6 h; series mostly up to 73.3 µM
Method in brief: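 C3RL4 cells carrying a RARE luciferase reporter were plated overnight at 37 C, then exposed to compounds in DMSO for 6 hr at 37 C and 5% CO2. Luminescence was read 30 min after luciferase reagent addition at room temperature.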

[7] = qHTS assay to identify small molecule antagonists of the retinoid acid receptor (RAR) signaling pathway - cell viability counter screen (AID 1159551); details: C3RL4 cells viability, ATP luminescence (CellTiter-Glo), 6 h; series mostly up to 92.4 µM; further: nearly all actives have a fitted effect of over 35% in size
Method in brief: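 C3RL4 cells were seeded overnight at 37 C, then treated with compounds plus 1 uM (final) retinol for 6 h at 37 C. Viability was read as ATP by CellTiter-Glo luminescence after 30 min at room temperature.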
On the % scale 0 is the no-effect control and ±100 the full control effect.

Sequence of Retinoic acid receptor RXR-alpha (Homo sapiens) (P19793 whole entry, looked up): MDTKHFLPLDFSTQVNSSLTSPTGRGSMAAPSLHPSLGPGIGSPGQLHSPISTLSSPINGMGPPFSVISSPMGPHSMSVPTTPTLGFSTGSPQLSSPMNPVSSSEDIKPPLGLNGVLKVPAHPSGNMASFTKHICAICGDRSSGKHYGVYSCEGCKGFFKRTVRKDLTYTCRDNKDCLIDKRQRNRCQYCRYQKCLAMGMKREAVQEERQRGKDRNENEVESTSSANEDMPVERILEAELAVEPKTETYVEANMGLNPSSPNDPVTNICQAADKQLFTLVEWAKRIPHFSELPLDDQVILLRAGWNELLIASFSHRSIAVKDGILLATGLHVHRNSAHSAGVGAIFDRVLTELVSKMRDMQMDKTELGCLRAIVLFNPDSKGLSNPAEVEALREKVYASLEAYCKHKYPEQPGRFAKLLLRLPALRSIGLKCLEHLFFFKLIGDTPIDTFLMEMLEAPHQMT

CCN(CC)C(=O)c1ccc(O)c(OC)c1
inactive: Potency [1] | Potency [2] | outcome [3] | outcome [4]

CC12CCC(CC1=O)C2(C)C (stereo not drawn)
inactive: Potency [1] | Potency [2] | Potency [5] | Potency [6]

C1COCCO1
inactive: Potency [1] | Potency [2] | outcome [7]

O=C(CCOCCOCCOCCOCCC(=O)Nc1c(I)cc(I)c(C(=O)O)c1I)Nc1c(I)cc(I)c(C(=O)O)c1I
inactive: Potency [1] | Potency [2] | Potency [5] | Potency [6]

CC(C)[N+](C)(C)CC(O)COc1cccc2ccccc12 (stereo not drawn)
inactive: Potency [1] | Potency [2] | outcome [7]

C/C=C1\C(=O)C[C@H]2[C@@H]3CCC4=CC(=O)CC[C@]4(C)[C@H]3CC[C@]12C
inactive: Potency [1] | Potency [2] | outcome [7]

CSc1ccc(C=O)cc1
inactive: Potency [1] | Potency [2] | Potency [5]

N#CC1(O)CCCCC1
inactive: Potency [1] | Potency [2] | outcome [7]

CC(C)CCCC(C)NCCC(C)C (stereo not drawn)
inactive: Potency [1] | Potency [2] | outcome [7]

O=C(O)c1ccccc1-c1ccc(C(F)(F)F)cc1
inactive: Potency [1] | Potency [2] | outcome [7]

CNc1ncnc2nc[nH]c12
inactive: Potency [1] | Potency [2] | Potency [5]

OCCN1C[C@H](O)[C@@H](O)[C@H](O)[C@H]1CO
inactive: Potency [1] | Potency [2] | outcome [7]

Nc1[nH]c(=O)ncc1F
inactive: Potency [1] | Potency [2] | outcome [7]

CC(O)CN(CCCN(C)C)CCCN(C)C (stereo not drawn)
inactive: Potency [1] | Potency [2] | outcome [7]

FC(F)(F)C(F)(F)C(F)(F)C(F)(F)C(F)(F)C(F)(F)C(F)(F)C(F)(F)C(F)(F)C(F)(F)F
inactive: activation [1] 2.2% [at 6.98 µM] | activity change, negative = cytotoxicity [2] 1.03% [at 6.97 µM] | activity change, negative = cytotoxicity [7] 5.5% [at 8.39 µM]
